Screens as filed in PubChem.
Shown are actives, neighbours in structure and some others; about 2.3% of the full set was active somewhere.
M1 antag – human M1 muscarinic receptor antagonists, primary screen, CHO-K1 cells, Fluo-8 calcium fluorescence, 1536-well. Muscarinic acetylcholine receptor M1 (Homo sapiens), P11229. CHO-K1 hM1, ACh EC80 antagonist. inhibition, % at 3 µM. actives 1.3% (n = 360,000). AID 588852, 2011;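 active = percent inhibition above its own plate's cutoff, namely the mean of that plate's compound wells plus 3 SD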;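 note: peak over basal fluorescence ratio during 140 s after agonist addition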
Target sequence (P11229 whole entry, looked up): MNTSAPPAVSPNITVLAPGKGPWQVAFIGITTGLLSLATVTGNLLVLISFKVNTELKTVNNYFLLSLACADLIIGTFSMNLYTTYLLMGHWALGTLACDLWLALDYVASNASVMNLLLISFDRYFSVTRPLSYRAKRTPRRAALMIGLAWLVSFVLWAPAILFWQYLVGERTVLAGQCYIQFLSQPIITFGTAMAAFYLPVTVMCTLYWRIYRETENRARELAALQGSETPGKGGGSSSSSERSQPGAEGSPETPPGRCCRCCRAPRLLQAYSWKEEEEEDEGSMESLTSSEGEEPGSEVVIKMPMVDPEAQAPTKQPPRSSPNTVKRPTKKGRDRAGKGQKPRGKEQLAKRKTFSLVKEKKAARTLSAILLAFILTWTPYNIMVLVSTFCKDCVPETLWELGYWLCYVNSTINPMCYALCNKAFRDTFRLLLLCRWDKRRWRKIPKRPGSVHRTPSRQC
CHRM1 PAM – human M1 muscarinic receptor positive allosteric modulators, primary screen, CHO-K1 cells, Fluo-8 calcium fluorescence, 1536-well | Muscarinic acetylcholine receptor M1 (Homo sapiens), P11229 | CHO-K1 hM1, ACh EC20; 0% = ACh EC20, 100% = maximal ACh | activation, % at 3 µM | actives 0.088% (n = 360,000); in the data active = activation above about 19%, passing the limit was not always enough
CHO-K1 Ca antag – nonselective inhibitor or artifact in parental CHO-K1 cells; ATP-induced calcium, Fluo-8 fluorescence; inhibition, % at 3 µM; actives 0.6% (n = 360,000); AID 602250;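 active = inhibition above a per-plate cutoff, the plate's mean sample inhibition plus 3 SD, cut at about 24% in these data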
M1 ag parental – counter-screen for M1 agonists: effect in parental CHO-K1 cells; Fluo-8 calcium fluorescence; scaled to maximal ATP response, vehicle zero; activation, % at 3 µM; actives 0.48% (n = 360,000); in the data active = activation above about 15%;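 note: untransfected CHO-K1 host cells lacking M1 receptor as counterscreen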
CHRM1 agonist – human M1 muscarinic receptor agonists, primary screen, Fluo-8 calcium fluorescence, CHO-K1 cells, HTS; CHO-K1 hM1, agonist mode; 0% DMSO, 100% acetylcholine EC100; activation, % at 3 µM; actives 0.33% (n = 360,000); AID 588814, 2011;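 active = activation above the run's mean compound activation plus 3 SD, cut at about 16% in these data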;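 note: peak over basal fluorescence ratio within a 140 s kinetic read after compound addition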
M1 PAM parental – nonselective calcium activators in parental CHO-K1 cells, primary screen, counter-screen for M1 PAM project, cell-based, Fluo-8 calcium fluorescence, full deck, 1536-well; ATP EC20; 0% at ATP EC20, 100% at ATP max; activation, % at 3 µM; actives 0.02% (n = 360,000); AID 602247, 2012;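 active = activation above the run cutoff, the mean activation of all test compounds plus 3 SD, cut at about 40% in these data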;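 note: peak over basal fluorescence ratio in a 140 s read after ATP addition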
Hits are given with their value.

Screening CC(O)(c1cccnc1)c1nc(-c2ccc3c(c2)OCO3)cs1 (stereo not given) returned M1 antag inactive, CHRM1 PAM inactive, CHO-K1 Ca antag inactive, M1 ag parental inactive, CHRM1 agonist inactive and M1 PAM parental inactive.
`COc1ccc(NC(=O)CSCC(=O)NC2(C)CCS(=O)(=O)C2)cc1` (stereo not given) gave M1 antag inactive, CHRM1 PAM inactive, CHO-K1 Ca antag inactive, M1 ag parental inactive, CHRM1 agonist inactive and M1 PAM parental inactive.
For O=C(COC(=O)c1c2c(nc3ccccc13)/C(=C\c1cccs1)CCC2)Nc1ccccc1 the results were M1 antag 32, CHRM1 PAM inactive, CHO-K1 Ca antag inactive, M1 ag parental inactive, CHRM1 agonist inactive and M1 PAM parental inactive.
For COc1ccc(-c2c[n+]3c(n2-c2ccccc2)SCC3)cc1OC the results were M1 antag inactive, CHRM1 PAM inactive, CHO-K1 Ca antag inactive, M1 ag parental inactive, CHRM1 agonist inactive and M1 PAM parental inactive.
Screening Cc1ccc(S(=O)(=O)N2CCCC2=O)c(C)c1N(C)S(C)(=O)=O returned M1 antag inactive, CHRM1 PAM inactive, CHO-K1 Ca antag inactive, M1 ag parental inactive, CHRM1 agonist inactive and M1 PAM parental inactive.
`CCSc1nc(O)c(Cc2ccccc2)c(=O)[nH]1` gave M1 antag inactive, CHRM1 PAM inactive, CHO-K1 Ca antag 30.6, M1 ag parental inactive, CHRM1 agonist inactive and M1 PAM parental inactive.
`CCN(CC)C(=O)C1=C(C)N(CCCN2CCCC2=O)C(=O)C(CC(=O)NCc2cccc3ccccc23)C1` (stereo not given) gave M1 antag inactive, CHRM1 PAM inactive, CHO-K1 Ca antag inactive, M1 ag parental inactive, CHRM1 agonist inactive and M1 PAM parental inactive.
Screening COc1ccc([N+](=O)[O-])cc1NC(=O)C1C2C=CC(C2)C1C(=O)O (stereo not given) returned M1 antag inactive, CHRM1 PAM inactive, CHO-K1 Ca antag inactive, M1 ag parental inactive, CHRM1 agonist inactive and M1 PAM parental inactive.
`CC(NC(=O)COC(=O)Cc1ccsc1)c1ccccc1` (stereo not given) gave M1 antag inactive, CHRM1 PAM inactive, CHO-K1 Ca antag inactive, M1 ag parental 18, CHRM1 agonist inactive and M1 PAM parental inactive.
For CCOc1ccc(OCCOC(=O)CN(C)S(=O)(=O)c2ccc(NC(C)=O)cc2)cc1 the results were M1 antag inactive, CHRM1 PAM inactive, CHO-K1 Ca antag inactive, M1 ag parental inactive, CHRM1 agonist inactive and M1 PAM parental inactive.
Screening COCCNC(=S)N1CCN(S(C)(=O)=O)CC1 returned M1 antag inactive, CHRM1 PAM inactive, CHO-K1 Ca antag inactive, M1 ag parental inactive, CHRM1 agonist inactive and M1 PAM parental inactive.
Screening O=C(CSc1nnc2ccc(-c3ccccn3)nn12)N1CCCC1 returned M1 antag inactive, CHRM1 PAM inactive, CHO-K1 Ca antag inactive, M1 ag parental inactive, CHRM1 agonist inactive and M1 PAM parental inactive.
For c1ccc(COc2ccc(OCCCCN3CCCCC3)cc2)cc1 the results were M1 antag 34.6, CHRM1 PAM inactive, CHO-K1 Ca antag inactive, M1 ag parental inactive, CHRM1 agonist inactive and M1 PAM parental inactive.
COc1cc(C(=O)NC(C)c2ccc3ccccc3c2)cc(Cl)c1O (stereo not given) was read as M1 antag inactive, CHRM1 PAM inactive, CHO-K1 Ca antag inactive, M1 ag parental inactive, CHRM1 agonist inactive and M1 PAM parental inactive.
`CC(C)C(NC(=O)c1ccc(C(C)(C)C)cc1)C(=O)NCc1ccccn1` (stereo not given) gave M1 antag 55, CHRM1 PAM inactive, CHO-K1 Ca antag inactive, M1 ag parental inactive, CHRM1 agonist inactive and M1 PAM parental inactive.
COc1cc(C(=O)NC(C)c2cc(C)ccc2C)ccc1OCC(=O)N1CCOCC1 (stereo not given) was read as M1 antag inactive, CHRM1 PAM inactive, CHO-K1 Ca antag inactive, M1 ag parental inactive, CHRM1 agonist inactive and M1 PAM parental inactive.
For O=C(NCc1ccco1)c1ccc(-c2ccc(F)c(F)c2)c2ccoc12 the results were M1 antag inactive, CHRM1 PAM inactive, CHO-K1 Ca antag inactive, M1 ag parental inactive, CHRM1 agonist inactive and M1 PAM parental inactive.
O=C(Nc1ccccc1Cl)NC1CCCCCCC1 was read as M1 antag inactive, CHRM1 PAM inactive, CHO-K1 Ca antag inactive, M1 ag parental 23, CHRM1 agonist inactive and M1 PAM parental inactive.
`Cn1c(CC(=O)NN)c(Sc2ccccc2)c2ccccc21` gave M1 antag inactive, CHRM1 PAM inactive, CHO-K1 Ca antag inactive, M1 ag parental inactive, CHRM1 agonist inactive and M1 PAM parental inactive.
Screening O=C(NC1CCCCC1)c1sc(N2CCOCC2)nc1-c1ccccc1 returned M1 antag inactive, CHRM1 PAM inactive, CHO-K1 Ca antag inactive, M1 ag parental inactive, CHRM1 agonist inactive and M1 PAM parental inactive.
For O=C(CCN1CCOCC1)N1c2ccccc2Sc2ccc(Cl)cc21 the results were M1 antag 99.5, CHRM1 PAM inactive, CHO-K1 Ca antag inactive, M1 ag parental inactive, CHRM1 agonist inactive and M1 PAM parental inactive.
For COc1cccc2cc(C(=O)Nc3ccccc3Cl)/c(=N/NS(=O)(=O)c3ccccc3)oc12 the results were M1 antag inactive, CHRM1 PAM inactive, CHO-K1 Ca antag inactive, M1 ag parental inactive, CHRM1 agonist inactive and M1 PAM parental inactive.
For CCOC(=O)C1(CCc2ccccc2)CCN(C(=O)C2CCOCC2)CC1 the results were M1 antag inactive, CHRM1 PAM inactive, CHO-K1 Ca antag 25.0, M1 ag parental inactive, CHRM1 agonist inactive and M1 PAM parental inactive.
Screening CCOC(=O)N1CCN(C(=O)C[C@@H]2C[C@@]3(C(=O)OC)CCCCC=C3N(Cc3ccccc3)C2=O)CC1 returned CHO-K1 Ca antag inactive, M1 ag parental inactive and M1 PAM parental inactive.
`COc1cccc(CC2(CO)CCN(Cc3ccc(NC(C)=O)cc3)CC2)c1` gave M1 antag inactive, CHRM1 PAM inactive, CHO-K1 Ca antag inactive, M1 ag parental inactive, CHRM1 agonist inactive and M1 PAM parental inactive.
CC(C)OC(=O)NCCOC(=O)Nc1cccc(Cl)c1 was read as M1 antag inactive, CHRM1 PAM inactive, CHO-K1 Ca antag 29, M1 ag parental inactive, CHRM1 agonist inactive and M1 PAM parental inactive.
CC(C)NC(=O)N(C)C[C@@H]1OCc2cnnn2CCCC(=O)N([C@H](C)CO)C[C@@H]1C was read as M1 antag inactive, CHRM1 PAM inactive, CHO-K1 Ca antag inactive, M1 ag parental inactive, CHRM1 agonist inactive and M1 PAM parental inactive.
